Values joined by “and” are separate entries in the source; they are usually repeats but may differ in a detail not shown here. Identical values can stand only once. Records with an inconclusive call do not appear. A call without a number means that no potency is given here. The source holds several records for some structures; these can differ, active in one and inactive in another. Active and inactive are the calls of the source. The call rests on the fitted dose curve; in most records, active means well fitted cell-killing curve with a large enough effect in the repeat runs; inconclusive means weak or mixed curves, or effect the other way; inactive means flat fitted curve, though single readings scatter.
Potency means the concentration at half of the fitted maximal effect.

A short description of the experiment: qHTS assay to identify small molecule agonists of the sonic hedgehog signaling (Shh) pathway - cell viability counter screen (AID 1259366). Further: nearly all actives have a fitted effect of over 50% in size. The settings on record: NIH/3T3 Gli1-Luc viability, CellTiter-Fluor, 24 h; series mostly up to 92.4 µM; viability change, negative = cytotoxic: at the top concentration. From the text: National Center for Advancing Translational Sciences [NCATS]
NIH Chemical Genomics Center [NCGC]
U.S. Environmental Protection Agency [EPA]
National Institutes of Environmental Health Sciences [NIEHS]
National Toxicology Program [NTP]
U.S. Food and Drug Administration [FDA]
The sonic hedgehog (Shh) pathway is essential for normal embryonic development. Dysregulation of the Shh pathway can cause severe developmental defects in organs. Therefore chemicals that interfere with the pathway are potential developmental toxicants. A cell line designated 3T3Gli1-Luc (DMB/OARSA/CFSAN/FDA, Laurel, MD), a NIH/3T3 derived clone containing stably integrated Gli1-Luc reporter is used to detect chemical interference of the Shh pathway, by changes in the expression of the firefly Luc gene under the control of the Gli1 transcriptional response element. This cell line was used to screen Tox21 libraries for identifying and prioritizing the potential developmental toxicants that interfere Shh pathway. The cytotoxicity of the compounds was tested in parallel by measuring the cell viability using CellTiter-Fluor assay system (Promega, Madison, WI) in the same wells.
Tox21 Assay Protocol Summary:
3T3 Gli1-Luc cells were dispensed at 2,000 per well in 5uL of culture medium into white solid bottom 1536-well plates (Greiner Bio-One, Monroe, NC) using a Multidrop Combi (Thermo Scientific, Waltham, MA) dispenser. The assay plates were incubated at 37 C and 5% CO2 for 4hr, and then 23nL of compounds dissolved in DMSO and positive control were transferred using a Pintool station (Wako, San Diego, CA). The assay plates were incubated at 37C and 5% CO2 for 24hr. For viability read, after 23hr of compound treatment, 1uL of CellTiter-Fluor reagent (Promega Corporation, Madison, WI) was added to each well of the assay plates using Flying Reagent Dispenser (FRD, Aurora Discovery, San Diego, CA) and incubated the assay plates at 37C for 1hr. The fluorescence signal was quantified using a ViewLux plate reader (Perkin Elmer, Shelton, CT).
A general note: Quantitative high-throughput screening tests each substance at several concentrations.
Take `NC=O`: the Potency result was “inactive”.

In the case of `Cc1ccc(C)c(O)c1C`, the Potency entry was “inactive”. On to `COC(=O)C1=C(C)NC(C)=C(C(=O)OCCN(C)Cc2ccccc2)C1c1cccc([N+](=O)[O-])c1` (stereo not given), for which the Potency is 30.5 µM (active) and 11.9 µM (active). With `CN(C)c1nc(N(C)C)nc(N(C)C)n1`, the Potency result is “inactive”.

For the compound `Nc1ccc(S(=O)(=O)Nc2cnc3ccccc3n2)cc1`, the Potency result is “inactive”.

Regarding `C[Si](C)(C)O[Si](C)(C)C`, the Potency entry was “inactive”. For the compound `CC(C)OC(=O)C(C)(C)Oc1ccc(C(=O)c2ccc(Cl)cc2)cc1`, the Potency entry is “inactive”. For the compound `O=C(Nc1ccc(Cl)cc1)Nc1ccc(Cl)c(Cl)c1`, the Potency result is “inactive”. Take `CC1=CC2C3CC(C=C3C)C2C1` (stereo not given): the Potency entry was “inactive”. `O=C(c1ccccc1)c1ccccc1O`: the Potency entry was “inactive”. For `CC(C)=CCC/C(C)=C\CO`, the Potency entry was “inactive”. With `Cc1[nH]c(=O)c(C#N)cc1-c1ccncc1`, the Potency entry was “inactive”. Consider `CCCC(=O)O`, for which the Potency result is “inactive”. As to `O=C1c2cccc(O)c2C(=O)c2c(O)cccc21`, the Potency result was “inactive”.

As to `O=CCc1ccccc1`, the Potency result was “inactive”.

For `Nc1ccc(Cl)cc1Cl`, the Potency entry was “inactive”. As to `O=C(Nc1ccc([N+](=O)[O-])cc1Cl)c1cc(Cl)ccc1O`, the Potency is 68.6 µM (active) and the viability change, negative = cytotoxic is -20.9% [at 19 µM] (inactive). Take `Cc1ccc2c(n1)Oc1ccc(C(C)C(=O)OCC(=O)N(C)C)cc1C2` (stereo not given): the Potency entry is “inactive”. Take `CCCCC(CC)COCC1CO1` (stereo not given): the Potency result is “inactive”. For `O=C(COc1ccc(Cl)cc1)N1CCN(Cc2ccc3c(c2)OCO3)CC1`, the Potency entry is “inactive”. On to `CCCc1c(OCCCCc2nn[nH]n2)ccc(C(C)=O)c1O`, for which the “viability change, negative = cytotoxic” value was 0.0811% [at 42.5 µM] (inactive). As for `NNc1ccc(C(=O)O)cc1`, the Potency entry was “inactive”.

In the case of `CC(=O)CC/C=C(\C)CCC=C(C)C`, the Potency result was “inactive”.

In the case of `CC1=CCC(C(C)(C)O)CC1` (stereo not given), the Potency result was “inactive”.

Turning to `COc1ccc(OC)c(C(O)CNC(=O)CN)c1` (stereo not given), the Potency result was “inactive”. Same read-out and setting: the value for `Brc1cc(Oc2cc(Br)c(Br)c(Br)c2Br)c(Br)c(Br)c1Br` was “inactive”. With `O=C(/C=C/C=C/c1ccc2c(c1)OCO2)N1CCCCC1`, the Potency result is “inactive”. Turning to `c1cc(N(CC2CO2)CC2CO2)ccc1OCC1CO1` (stereo not given), the Potency is 61.1 µM (active).

For the compound `CC(C)Oc1ccc2c(=O)c(-c3ccccc3)coc2c1`, the Potency entry was “inactive”. Turning to `O=P(O)(O)O`, the Potency result was “inactive”.

In the case of `CCCCC(CC)COP(=O)(OCC(CC)CCCC)OCC(CC)CCCC` (stereo not given), the Potency result is “inactive”. On the same count and under the same terms, the value for `O=[N+]([O-])c1ccc2c(c1)Cc1ccccc1-2` was “inactive”. Consider `OC1CCCCCCCCCCC1`, for which the Potency entry was “inactive”. On to `O=S(=O)(O)c1ccc(O)cc1`, for which the Potency result is “inactive”. As for `O=C(c1ccc(OCCN2CCCCC2)cc1)c1c(-c2ccc(O)cc2)sc2cc(O)ccc12`, the Potency is 24.4 µM (active) and 24.3 µM (active) and 11.9 µM (active). For the compound `COC(=O)c1ccccc1`, the Potency result is “inactive”.

On to `CCC(C)CO` (stereo not given), for which the Potency entry is “inactive”. As for `CN(C)CCN(Cc1cccs1)c1ccccn1`, the Potency entry is “inactive”. Turning to `c1cc(-c2ccncc2)ccn1`, the Potency result is “inactive”.

Source of the values: PubChem BioAssay (Tox21).
